Experimental data taken from PubChem BioAssay AID1159580 (chemical genetic matrix, 2015).
In all, about 5,500 compounds went through this assay and about 2,000 (36%) were called active. Roughly 18% stayed inconclusive and do not appear here. No stated cut-off is given here; in the data, active means normalized growth mostly below about 0.91 (no sharp cut-off); inconclusive means no clear call, values can overlap the other calls; inactive means mostly above about 0.92. The list shows a part of the results.

Assay: chemical genetic growth profiling, strain panel (AID 1159580);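 further: tested at 20 µM; growth read once vehicle control cultures reached saturation at 30 °C; 1 = growth at the plate median or of vehicle wells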
Details: growth OD

Measured: normalized growth

O=C(CCc1ccc(O)cc1)c1c(O)cc(O)cc1O[C@@H]1O[C@H](CO)[C@@H](O)[C@H](O)[C@H]1O
inactive: S. cerevisiae deletion strains, locus YJR075W, strain HOC1, stronger effect = lower value 1.05 | S. cerevisiae deletion strains, locus YKL009W, strain mrt4, stronger effect = lower value 0.978 | S. cerevisiae deletion strains, locus YKL068W, stronger effect = lower value 1 | S. cerevisiae deletion strains, locus YKL085W, strain MDH1 (second series), stronger effect = lower value 0.988 | S. cerevisiae deletion strains, locus YKL085W, strain MDH1, stronger effect = lower value 0.988 | S. cerevisiae deletion strains, locus YKL160W, strain elf1, stronger effect = lower value 1.01 | S. cerevisiae deletion strains, locus YKR001C, strain vps1, stronger effect = lower value 1 | S. cerevisiae deletion strains, locus YKR026C, strain gcn3, stronger effect = lower value 1.01 | S. cerevisiae deletion strains, locus YKR091W, strain srl3, stronger effect = lower value 1.01 | S. cerevisiae deletion strains, locus YLL001W, strain dnm1, stronger effect = lower value 1.01 | S. cerevisiae deletion strains, locus YLL026W, stronger effect = lower value 1.02 | S. cerevisiae deletion strains, locus YLL041C, strain sdh2, stronger effect = lower value 1.01 | S. cerevisiae deletion strains, locus YLR027C, strain aat2, stronger effect = lower value 1.01 | S. cerevisiae deletion strains, locus YLR039C, strain RIC1, stronger effect = lower value 1.08 | S. cerevisiae deletion strains, locus YLR058C, strain SHM2, stronger effect = lower value 1.01 | S. cerevisiae deletion strains, locus YLR102C, strain apc9, stronger effect = lower value 1.01 | S. cerevisiae deletion strains, locus YLR113W, strain HOG1, stronger effect = lower value 0.956 | S. cerevisiae deletion strains, locus YLR221C, strain rsa3, stronger effect = lower value 1.02 | S. cerevisiae deletion strains, locus YLR258W, strain gsy2, stronger effect = lower value 1.04 | S. cerevisiae deletion strains, locus YLR262C, strain YPT6 (second series), stronger effect = lower value 1.02 | S. cerevisiae deletion strains, locus YLR262C, strain YPT6, stronger effect = lower value 1.14 | S. cerevisiae deletion strains, locus YLR268W, strain sec22, stronger effect = lower value 1 | S. cerevisiae deletion strains, locus YLR320W, strain mms22, stronger effect = lower value 1.02 | S. cerevisiae deletion strains, locus YLR330W, strain CHS5, stronger effect = lower value 1.01 | S. cerevisiae deletion strains, locus YLR342W, strain FKS1 (second series), stronger effect = lower value 1.01 | S. cerevisiae deletion strains, locus YLR342W, strain FKS1, stronger effect = lower value 1.02 | S. cerevisiae deletion strains, locus YLR357W, strain rsc2, stronger effect = lower value 1 | S. cerevisiae deletion strains, locus YLR370C, strain arc18, stronger effect = lower value 1.01 | S. cerevisiae deletion strains, locus YLR371W, strain rom2, stronger effect = lower value 0.997 | S. cerevisiae deletion strains, locus YLR384C, strain iki3, stronger effect = lower value 1.03 | S. cerevisiae deletion strains, locus YLR418C, strain cdc73, stronger effect = lower value 1.03 | S. cerevisiae deletion strains, locus YML016C, strain PPZ1, stronger effect = lower value 1.02 | S. cerevisiae deletion strains, locus YML032C, strain rad52, stronger effect = lower value 0.986 | S. cerevisiae deletion strains, locus YML120C, strain ndi1, stronger effect = lower value 1.01 | S. cerevisiae deletion strains, locus YML124C, strain tub3, stronger effect = lower value 0.993 | S. cerevisiae deletion strains, locus YMR058W, strain fet3, stronger effect = lower value 1.02 | S. cerevisiae deletion strains, locus YMR078C, strain ctf18, stronger effect = lower value 0.991 | S. cerevisiae deletion strains, locus YMR125W, strain sto1, stronger effect = lower value 1.02 | S. cerevisiae deletion strains, locus YMR129W, stronger effect = lower value 1.01 | S. cerevisiae deletion strains, locus YMR205C, strain PFK2, stronger effect = lower value 1.02 | S. cerevisiae deletion strains, locus YMR223W, strain ubp8, stronger effect = lower value 0.992 | S. cerevisiae deletion strains, locus YMR231W, strain pep5, stronger effect = lower value 1.01 | S. cerevisiae deletion strains, locus YMR263W, strain SAP30, stronger effect = lower value 1.03 | S. cerevisiae deletion strains, locus YMR307W, strain GAS1, stronger effect = lower value 1.23 | S. cerevisiae deletion strains, locus YNL067W, strain RPL9B, stronger effect = lower value 1.04 | S. cerevisiae deletion strains, locus YNL071W, strain lat1, stronger effect = lower value 1.01 | S. cerevisiae deletion strains, locus YNL153C, strain GIM3, stronger effect = lower value 1.04 | S. cerevisiae deletion strains, locus YNL183C, strain NPR1, stronger effect = lower value 0.937 | S. cerevisiae deletion strains, locus YNL209W, strain ssb2, stronger effect = lower value 1.01 | S. cerevisiae deletion strains, locus YNL233W, strain BNI4, stronger effect = lower value 1.03 | S. cerevisiae deletion strains, locus YNL248C, strain rpa49, stronger effect = lower value 1.01 | S. cerevisiae deletion strains, locus YNL250W, strain rad50, stronger effect = lower value 0.986 | S. cerevisiae deletion strains, locus YNL271C, strain bni1, stronger effect = lower value 0.992 | S. cerevisiae deletion strains, locus YNL298W, strain CLA4, stronger effect = lower value 0.998 | S. cerevisiae deletion strains, locus YNL307C, strain MCK1, stronger effect = lower value 0.991 | S. cerevisiae deletion strains, locus YNL322C, strain KRE1 (second series), stronger effect = lower value 1.02 | S. cerevisiae deletion strains, locus YNL322C, strain KRE1, stronger effect = lower value 1.02 | S. cerevisiae deletion strains, locus YNR049C, strain mso1, stronger effect = lower value 1.02 | S. cerevisiae deletion strains, locus YNR052C, strain pop2, stronger effect = lower value 0.982 | S. cerevisiae deletion strains, locus YOL012C, strain htz1 0.98 | S. cerevisiae deletion strains, locus YOL147C, strain pex11, stronger effect = lower value 0.996 | S. cerevisiae deletion strains, locus YOR001W, strain rrp6, stronger effect = lower value 1.04 | S. cerevisiae deletion strains, locus YOR061W, strain CKA2, stronger effect = lower value 1.02 | S. cerevisiae deletion strains, locus YOR069W, strain VPS5, stronger effect = lower value 1.01 | S. cerevisiae deletion strains, locus YOR070C, strain gyp1, stronger effect = lower value 1 | S. cerevisiae deletion strains, locus YOR080W, strain dia2, stronger effect = lower value 1.03 | S. cerevisiae deletion strains, locus YOR083W, strain WHI5, stronger effect = lower value 1.01 | S. cerevisiae deletion strains, locus YOR106W, strain vam3, stronger effect = lower value 1.01 | S. cerevisiae deletion strains, locus YOR136W, strain idh2, stronger effect = lower value 0.994 | S. cerevisiae deletion strains, locus YOR144C, strain elg1, stronger effect = lower value 1 | S. cerevisiae deletion strains, locus YOR184W, strain ser1, stronger effect = lower value 1.03 | S. cerevisiae deletion strains, locus YOR231W, strain MKK1, stronger effect = lower value 0.993 | S. cerevisiae deletion strains, locus YOR265W, strain rbl2, stronger effect = lower value 1.01 | S. cerevisiae deletion strains, locus YOR270C, strain vph1, stronger effect = lower value 1.03 | S. cerevisiae deletion strains, locus YOR290C, strain snf2, stronger effect = lower value 0.988 | S. cerevisiae deletion strains, locus YOR316C, strain cot1, stronger effect = lower value 1.02 | S. cerevisiae deletion strains, locus YPL051W, strain arl3, stronger effect = lower value 1.01 | S. cerevisiae deletion strains, locus YPL078C, strain atp4, stronger effect = lower value 1.02 | S. cerevisiae deletion strains, locus YPL106C, strain sse1, stronger effect = lower value 1.02 | S. cerevisiae deletion strains, locus YPL240C, strain hsp82, stronger effect = lower value 1.01 | S. cerevisiae deletion strains, locus YPL241C, strain CIN2, stronger effect = lower value 1.02 | S. cerevisiae deletion strains, locus YPL256C, strain CLN2, stronger effect = lower value 0.966 | S. cerevisiae deletion strains, locus YPR119W, strain clb2, stronger effect = lower value 0.992 | S. cerevisiae deletion strains, locus YPR141C, strain kar3, stronger effect = lower value 0.987 | S. cerevisiae deletion strains, locus YPR163C, strain tif3, stronger effect = lower value 0.993 | S. cerevisiae deletion strains, locus YPR167C, strain met16, stronger effect = lower value 1.01 | S. cerevisiae deletion strains, strain wtn01, stronger effect = lower value 1 | S. cerevisiae strains, strain wild type, stronger effect = lower value 1.02
